Values joined by “and” are separate entries in the source; they are usually repeats but may differ in a detail not shown here. Equal entries are not always repeated. The source holds several records for some structures; these can differ, active in one and inactive in another. Active and inactive are the calls of the source. Rule for the calls: active = hit-call score of the fitted dose curve at least 0.9, where 1 is the maximum; inactive = score below 0.9.
Experiments:
[1] = read-out: Urokinase-type plasminogen activator receptor (uPAR), PLAUR (gene 5329); test: BSK_BE3C_uPAR: BioMAP Diversity Plus: BE3C Assay for Urokinase-type plasminogen activator receptor (uPAR) Biomarker Activity (AID 2283039); settings: primary human bronchial epithelial cells; actives raise or lower the signal
In short: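 uPAR levels were measured by ELISA after 24 h compound treatment of primary human bronchial epithelial cells, fitted in both directions relative to DMSO. Parallel SRB staining served as the cytotoxicity read-out.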

[2] = read-out: Interleukin-6 (IL6), IL6 (gene 3569); test: BSK_CASM3C_IL6: BioMAP Diversity Plus: CASM3C Assay for Interleukin-6 (IL6) Biomarker Activity for (AID 2283040); settings: primary human coronary artery smooth muscle cells; actives raise or lower the signal
[3] = read-out: Tissue plasminogen activator (tPA), PLAT (gene 5327); test: BSK_BE3C_tPA: BioMAP Diversity Plus: BE3C Assay for Tissue plasminogen activator (tPA) Biomarker Activity (AID 2283041); settings: primary human bronchial epithelial cells; actives raise or lower the signal
In short: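 tPA measured by ELISA 24 h after dosing human primary bronchial epithelial cells (BE3C system). Changes in either direction were fitted against DMSO. Parallel cultures were stained with SRB to flag overt cytotoxicity.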

[4] = read-out: Interleukin-8 (IL8), CXCL8 (gene 3576); test: BSK_CASM3C_IL8: BioMAP Diversity Plus: CASM3C Assay for Interleukin-8 (IL8) Biomarker Activity (AID 2283042); settings: primary human coronary artery smooth muscle cells; actives raise or lower the signal;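 note: IL-8 protein level quantified by ELISA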
[5] = read-out: Human Leukocyte Antigen - DR isotype (HLADR), HLA-DRA (gene 3122); test: BSK_CASM3C_HLADR: BioMAP Diversity Plus: CASM3C Assay for Human Leukocyte Antigen - DR isotype (HLADR) Biomarker Activity (AID 2283043); settings: primary human coronary artery smooth muscle cells; actives raise or lower the signal;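 note: cell-surface HLA-DR protein level quantified by ELISA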
[6] = read-out: Macrophage colony-stimulating factor (MCSF), CSF1 (gene 1435); test: BSK_CASM3C_MCSF: BioMAP Diversity Plus: CASM3C Assay for Macrophage colony-stimulating factor (MCSF) Biomarker Activity (AID 2283044); settings: primary human coronary artery smooth muscle cells; actives raise or lower the signal;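 note: M-CSF protein amount quantified by ELISA after 24 h exposure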
[7] = read-out: Low-density lipoprotein receptor (LDLR), LDLR (gene 3949); test: BSK_CASM3C_LDLR: BioMAP Diversity Plus: CASM3C Assay for Low-density lipoprotein receptor (LDLR) Biomarker Activity (AID 2283045); settings: primary human coronary artery smooth muscle cells; actives raise or lower the signal;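 note: LDLR protein level on the cell surface quantified by ELISA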
[8] = read-out: Monocyte Chemoattractant Protein-1 (MCP1), CCL2 (gene 6347); test: BSK_CASM3C_MCP1: BioMAP Diversity Plus: CASM3C Assay for Monocyte Chemoattractant Protein-1 (MCP1) Biomarker Activity (AID 2283046); settings: primary human coronary artery smooth muscle cells; actives raise or lower the signal;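 note: MCP-1 level quantified by ELISA 24 h after dosing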
[9] = BSK_CASM3C_Proliferation: Cell Proliferation Assessment in the BioMAP Diversity Plus: CASM3C Assay (AID 2283047); settings: primary human coronary artery smooth muscle cells;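 note: sulforhodamine B total protein stain as relative cell number at 560 nm; sub-confluent cells exposed 48 h before staining; fitted both ways against DMSO so gain or loss of cell number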
[10] = read-out: Monokine induced gamma interferon (MIG), CXCL9 (gene 4283); test: BSK_CASM3C_MIG: BioMAP Diversity Plus: CASM3C Assay for Monokine induced gamma interferon (MIG) Biomarker Activity (AID 2283048); settings: primary human coronary artery smooth muscle cells; actives raise or lower the signal;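 note: MIG protein level measured by ELISA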
[11] = read-out: serum amyloid A (SAA), SAA1 (gene 6288); test: BSK_CASM3C_SAA: BioMAP Diversity Plus: CASM3C Assay for serum amyloid A (SAA) Biomarker Activity (AID 2283049); settings: primary human coronary artery smooth muscle cells; actives raise or lower the signal;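 note: SAA protein level quantified by ELISA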
[12] = BSK_CASM3C_SRB: Viability Assessment in the BioMAP Diversity Plus: CASM3C Assay (AID 2283050); settings: primary human coronary artery smooth muscle cells;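 note: total protein by SRB staining as cytotoxicity measure in parallel cultures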
[13] = read-out: Thrombomodulin, THBD (gene 7056); test: BSK_CASM3C_Thrombomodulin: BioMAP Diversity Plus: CASM3C Assay for Thrombomodulin Biomarker Activity (AID 2283051); settings: primary human coronary artery smooth muscle cells; actives raise or lower the signal;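 note: thrombomodulin protein level measured by ELISA 24 h after dosing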
[14] = read-out: Tissue Factor, F3 (gene 2152); test: BSK_CASM3C_TissueFactor: BioMAP Diversity Plus: CASM3C Assay for Tissue Factor Biomarker Activity (AID 2283052); settings: primary human coronary artery smooth muscle cells; actives raise or lower the signal;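 note: cell surface tissue factor protein level read by ELISA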
[15] = read-out: Interferon-gamma inducible Protein 10 (IP10), CXCL10 (gene 3627); test: BSK_hDFCGF_IP10: BioMAP Diversity Plus: hDFCGF Assay for Interferon-gamma inducible Protein 10 (IP10) Biomarker Activity (AID 2283053); settings: primary human foreskin fibroblasts; actives raise or lower the signal
In short: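 ELISA quantification of IP-10 after a 24 h chemical exposure of human dermal foreskin fibroblast primary cultures. Both increases and decreases versus DMSO fitted.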

[16] = read-out: Urokinase-type plasminogen activator receptor (uPAR), PLAUR (gene 5329); test: BSK_CASM3C_uPAR: BioMAP Diversity Plus: CASM3C Assay for Urokinase-type plasminogen activator receptor (uPAR) Biomarker Activity (AID 2283054); settings: primary human coronary artery smooth muscle cells; actives raise or lower the signal;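 note: cell-surface uPAR protein level quantified by ELISA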
[17] = read-out: Vascular cell adhesion molecule 1 (VCAM1), VCAM1 (gene 7412); test: BSK_CASM3C_VCAM1: BioMAP Diversity Plus: CASM3C Assay for Vascular cell adhesion molecule 1 (VCAM1) Biomarker Activity (AID 2283055); settings: primary human coronary artery smooth muscle cells; actives raise or lower the signal;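 note: VCAM-1 protein level quantified by ELISA on the cells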
[18] = read-out: Collagen III, COL3A1 (gene 1281); test: BSK_hDFCGF_CollagenIII: BioMAP Diversity Plus: hDFCGF Assay for Collagen III Biomarker Activity (AID 2283056); settings: primary human foreskin fibroblasts; actives raise or lower the signal
In short: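 Response relative to DMSO, fitted in both directions, reflects ELISA-measured collagen III in human primary skin fibroblasts 24 h after compound addition.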

[19] = read-out: Epidermal growth factor receptor (EGFR), EGFR (gene 1956); test: BSK_hDFCGF_EGFR: BioMAP Diversity Plus: hDFCGF Assay for Epidermal growth factor receptor (EGFR) Biomarker Activity (AID 2283057); settings: primary human foreskin fibroblasts; actives raise or lower the signal
In short: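 EGFR levels by ELISA in human dermal fibroblast cultures, 24 h post-treatment, fitted bidirectionally versus DMSO. Parallel wells stained with sulforhodamine B to detect overt cytotoxicity.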

[20] = read-out: Interleukin-8 (IL8), CXCL8 (gene 3576); test: BSK_hDFCGF_IL8: BioMAP Diversity Plus: hDFCGF Assay for Interleukin-8 (IL8) Biomarker Activity (AID 2283058); settings: primary human foreskin fibroblasts; actives raise or lower the signal
In short: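 Fibroblast monolayers (human foreskin, hDFCGF) received test chemical for 24 h before ELISA detection of IL-8; either increases or decreases relative to DMSO count as activity.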

Measured: AC50

CC(C)(c1ccccc1)c1ccc(O)cc1
active: [3] 29.3 µM | [5] 32.3 µM | [9] 30.5 µM | [12] 29.5 µM | [13] 20 µM | [15] 34.1 µM | [17] 28.6 µM | [18] 32.2 µM | [20] 30.8 µM
inactive: all other assays above

CN(C)c1nc(=O)n(C2CCCCC2)c(=O)n1C
inactive: all assays above

CC(c1ccc(O)cc1)(c1ccc(O)cc1)c1ccc(O)cc1
inactive: [2] | [4] | [7] | [11] | [13] | [14] | [19]
active: [1] 2.4 µM | [3] 3.85 µM | [5] 4.44 µM | [6] 3.11 µM | [8] 5.43 µM | [9] 27.2 µM | [10] 5.35 µM | [12] 4.79 µM | [15] 25.6 µM | [16] 6.77 µM | [17] 5.31 µM | [18] 3.78 µM | [20] 36.6 µM

Cc1ccccc1[N+](=O)[O-]
inactive: all assays above

Oc1c(Cl)c(Cl)c(Cl)c(Cl)c1Cl
inactive: [2] | [4] | [5] | [6] | [7] | [8] | [9] | [10] | [11] | [12] | [13] | [14] | [16] | [19] | [20]
active: [1] 7.14 µM and 24.6 µM | [3] 2.56 µM and 7.59 µM | [4] 2.09 µM | [5] 20 µM | [9] 26.7 µM | [12] 29.6 µM | [14] 34.9 µM | [15] 10.2 µM and 13.1 µM | [16] 20 µM | [17] 20 µM | [18] 2.34 µM and 2.57 µM

CCOC(=O)C(O)(c1ccc(Cl)cc1)c1ccc(Cl)cc1
active: [9] 30 µM | [12] 29.5 µM | [13] 15 µM | [15] 28.5 µM | [17] 20 µM | [18] 30.2 µM
inactive: all other assays above

CCOP(=S)(OCC)SCSC(C)(C)C
active: [6] 2.51 µM
inactive: all other assays above

Nc1ccc(-c2ccc(N)cc2)cc1
active: [3] 6.73 µM
inactive: all other assays above

Cc1cc2c3c(c1)C(c1ccccc1)=N[C@@H](NC(=O)c1ccncc1)C(=O)N3CC2
inactive: all assays above

Cc1ccc(O)c(C)c1
active: [2] 1.29 µM | [5] 20.7 µM
inactive: all other assays above

C=CC(N)=O
active: [8] 0.887 µM
inactive: all other assays above

O=C(NC(=O)c1c(F)cccc1F)Nc1cc(Cl)c(OC(F)(F)C(F)F)c(Cl)c1
inactive: all assays above

CC1=C2C[C@H]3[C@@H](CC=C4C[C@@H](O)CC[C@@]43C)[C@@H]2CC[C@]12O[C@@H]1C[C@H](C)CN[C@H]1[C@H]2C
active: [7] 2.8 µM
inactive: all other assays above

CN(C)CCO
inactive: all assays above

Cc1cccc(C)c1N
inactive: all assays above

O=S(=O)(O)C(F)(F)C(F)(F)C(F)(F)C(F)(F)F
inactive: [1] | [2] | [3] | [4] | [5] | [6] | [7] | [8] | [9] | [10] | [11] | [12] | [13] | [14] | [15] | [16] | [17] | [18] | [19] | [20]
active: [11] 0.558 µM

Reference: PubChem BioAssay (EPA / NIEHS)
